The values that follow come from PubChem BioAssay.

The source made the active and inactive calls.

Assay [1] relates to Plasmodium falciparum Sir2 (PF13_0152, Sir2A). The experiment in a line: Plasmodium falciparum Sir2A binding compounds – biochemical, small-molecule microarray, 635 nm fluorescence, primary screen (AID 1098).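 Note: score merges spot fluorescence intensity with its signal-to-noise ratio.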 The conditions noted are these: fluorescence 635 nm, higher = more signal.
Assay [2] can be described thus: probe aDKK1 binding to arrayed compounds – biochemical, biotinylated probe, 635/667 nm fluorescence, primary screen (AID 1099).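 Note: score merges 667nm spot fluorescence with signal to noise across triplicate slides.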 The conditions noted are these: small-molecule microarray, higher = more signal.
Assay [3] can be described thus: probe aCHRDL2 binding to arrayed compounds – biochemical, biotinylated probe, 635/667 nm fluorescence, primary screen (AID 1100). As to conditions: small-molecule microarray, higher = more signal.
Assay [4] in a line: change in splice reporter luminescence, either direction, cell-based, HEK293, spliceosome inhibition project, primary screen (AID 1101).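 Note: HEK293 cells carrying a splicing-competent luciferase reporter gene; test concentration not given here.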 As to conditions: HEK293 splicing luciferase reporter, 24 h, higher = more signal, called active from +8 up or from −8 down.
For assay [5], the target named is Fibroblast growth factor 10 (Homo sapiens) (UniProt O15520). The experiment in a line: compounds binding fibroblast growth factor 10 – biochemical, small-molecule microarray, 635 nm fluorescence, primary screen (AID 1102). As to conditions: FGF10 binding, fluorescence 635 nm, higher = more signal.
Assay [6] has as its system glycogen synthase kinase-3 (GSK3A per assay name; protocol says GSK3B). The experiment in a line: compounds binding glycogen synthase kinase-3 – biochemical, small-molecule microarray, 635 nm fluorescence, GSK3A, primary screen (AID 1103). Note: the record names both GSK3A and GSK3B. As to conditions: fluorescence 635 nm, higher = more signal.
Assay [7] has as its target Epidermal growth factor receptor (Homo sapiens) (UniProt P00533). As to the kind of experiment: compounds binding epidermal growth factor receptor – biochemical, small-molecule microarray, 635 nm fluorescence, primary screen (AID 1104).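 Note: score merges 667 nm emission intensity with spot signal to noise over triplicate slides.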 The conditions noted are these: EGFR binding, higher = more signal.
The target in assay [8] is Follistatin-related protein 3 (Homo sapiens) (UniProt O95633). As to the kind of experiment: compounds binding follistatin-related protein 3 – biochemical, small-molecule microarray, 635 nm fluorescence, primary screen (AID 1105).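 Note: score merges emission near 667 nm and signal to noise per printed spot across three slides.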 As to conditions: FSTL3 binding, higher = more signal.
The target of assay [9] is Dickkopf-related protein 1 (Homo sapiens) (UniProt O94907). The experiment in a line: small molecules binding DKK1 protein – biochemical, small-molecule microarray, 635 nm fluorescence scan, primary screen (AID 1106).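 Note: score merges emission near 667 nm with signal to noise over three replicate slides.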 The conditions noted are these: higher = more signal.
Assay [10] deals with Inhibin beta A chain (activin A). As to the kind of experiment: small molecules binding activin A – biochemical, small-molecule microarray, 635 nm fluorescence scan, primary screen (AID 1107).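 Note: mouse activin A protein probed at 4.33 µg/mL on printed slides; score merges bound-protein fluorescence near 667 nm with spot signal-to-noise.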 As to conditions: INHBA, higher = more signal.
Assay [11] relates to Human papillomavirus type 1a protein E7 (residues 44-93). The experiment in a line: small molecules binding HPV E7 44-93 – biochemical, small-molecule microarray, residues 44-93, 635 nm fluorescence, primary screen (AID 1108).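 Note: E7 fragment applied at 1 µg/mL in TBST for 1 h at 4 C; score combines spot fluorescence with its signal to noise ratio.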 The conditions noted are these: fluorescence 635 nm, higher = more signal.
Assay [12] can be described thus: hepatitis C replication reporter changes, two-sided – Huh7 cells, luciferase reporter, HCV replication inhibitor project, primary screen (AID 1109).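 Note: huh7 hepatoma cells harbouring a luciferase neomycin HCV replicon reporter; luciferase luminescence as measure of HCV replicon replication; test concentration not given here.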 As to conditions: Huh7 HCV replicon luciferase reporter, 48 h; higher = more signal. (In general: Reporter assays use an easily measured gene product as a stand-in for the process of interest.)
In assay [13] the target is Left-right determination factor 2 (Homo sapiens) (UniProt O00292). The experiment in a line: small molecules binding LEFTY2 protein – biochemical, small-molecule microarray, 635 nm fluorescence scan, primary screen (AID 1110). As to conditions: higher = more signal.
Assay [14] deals with Calmodulin-1 (Homo sapiens) (UniProt P0DP23). The experiment in a line: small molecules binding calmodulin-1 with EGTA – biochemical, small-molecule microarray, Cy5-labelled CALM1, profiling panel (AID 1111).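 Note: labelled calmodulin applied in Tris saline Tween buffer holding calcium plus EGTA and DTT.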 As to conditions: Cy5-CALM1 binding fluorescence, higher = more signal.
Assay [15] has the same target. The experiment in a line: small molecules binding Ca-loaded calmodulin-1 – biochemical, small-molecule microarray, Cy5-labelled CALM1, plus calcium, artefact control for SMM control-protein annotation, profiling panel (AID 1112).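 Note: score merges spot fluorescence with signal to noise from triplicate slides.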 As to conditions: Cy5-CALM1 binding fluorescence, higher = more signal.
Assay [16] in a line: probe aWnt5a binding to arrayed compounds – biochemical, biotinylated probe, 635/667 nm fluorescence, primary screen (AID 1113).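 Note: score merges 667 nm fluorescence intensity with signal-to-noise per printed feature.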 The conditions noted are these: small-molecule microarray, higher = more signal.
A short description of assay [17]: probe aShh binding to arrayed compounds – biochemical, biotinylated probe, 635/667 nm fluorescence, primary screen (AID 1114).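 Note: probe is biotin-labelled aShh protein from a stem cell growth factor screen; measures binding of labelled protein to compounds printed on the slide; score merges feature fluorescence at 667 nm with signal-to-noise.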 As to conditions: small-molecule microarray, higher = more signal.
The nature of assay [18]: probe aNog binding to arrayed compounds – biochemical, biotinylated probe, 635/667 nm fluorescence, primary screen (AID 1115).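 Note: probe is biotinylated aNog protein used at 0.15 µg/mL for 1 h at 4 C; z-score combines 667 nm fluorescence of each spot with its signal to noise.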 The conditions noted are these: small-molecule microarray, higher = more signal.
Assay [19] has as its target Torsin-1A-interacting protein 1 (Homo sapiens) (UniProt Q5JTV8). As to the kind of experiment: compound microarray binding of lysate hLAP1 – cell lysate, small-molecule microarray, COS7 lysate, 635/667 nm fluorescence, primary screen (AID 1116). As to conditions: 635 nm fluorescence, higher = more signal.
In assay [20] the target is Alpha-bungarotoxin (Bungarus multicinctus) (UniProt P60615). As to the kind of experiment: compounds binding labelled alpha-BTX control protein – biochemical, small-molecule microarray, Alexa647 label, 635/667 nm fluorescence, artefact control for SMM control protein annotation, profiling panel (AID 1117). As to conditions: alpha-BTX-A647 binding fluorescence, higher = more signal.
Alpha-bungarotoxin (Bungarus multicinctus), sequence (P60615 whole entry, looked up): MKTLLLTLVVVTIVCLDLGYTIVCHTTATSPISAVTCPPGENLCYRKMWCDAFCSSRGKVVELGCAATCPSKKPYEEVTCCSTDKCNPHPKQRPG

Epidermal growth factor receptor (Homo sapiens), sequence (P00533 whole entry, looked up): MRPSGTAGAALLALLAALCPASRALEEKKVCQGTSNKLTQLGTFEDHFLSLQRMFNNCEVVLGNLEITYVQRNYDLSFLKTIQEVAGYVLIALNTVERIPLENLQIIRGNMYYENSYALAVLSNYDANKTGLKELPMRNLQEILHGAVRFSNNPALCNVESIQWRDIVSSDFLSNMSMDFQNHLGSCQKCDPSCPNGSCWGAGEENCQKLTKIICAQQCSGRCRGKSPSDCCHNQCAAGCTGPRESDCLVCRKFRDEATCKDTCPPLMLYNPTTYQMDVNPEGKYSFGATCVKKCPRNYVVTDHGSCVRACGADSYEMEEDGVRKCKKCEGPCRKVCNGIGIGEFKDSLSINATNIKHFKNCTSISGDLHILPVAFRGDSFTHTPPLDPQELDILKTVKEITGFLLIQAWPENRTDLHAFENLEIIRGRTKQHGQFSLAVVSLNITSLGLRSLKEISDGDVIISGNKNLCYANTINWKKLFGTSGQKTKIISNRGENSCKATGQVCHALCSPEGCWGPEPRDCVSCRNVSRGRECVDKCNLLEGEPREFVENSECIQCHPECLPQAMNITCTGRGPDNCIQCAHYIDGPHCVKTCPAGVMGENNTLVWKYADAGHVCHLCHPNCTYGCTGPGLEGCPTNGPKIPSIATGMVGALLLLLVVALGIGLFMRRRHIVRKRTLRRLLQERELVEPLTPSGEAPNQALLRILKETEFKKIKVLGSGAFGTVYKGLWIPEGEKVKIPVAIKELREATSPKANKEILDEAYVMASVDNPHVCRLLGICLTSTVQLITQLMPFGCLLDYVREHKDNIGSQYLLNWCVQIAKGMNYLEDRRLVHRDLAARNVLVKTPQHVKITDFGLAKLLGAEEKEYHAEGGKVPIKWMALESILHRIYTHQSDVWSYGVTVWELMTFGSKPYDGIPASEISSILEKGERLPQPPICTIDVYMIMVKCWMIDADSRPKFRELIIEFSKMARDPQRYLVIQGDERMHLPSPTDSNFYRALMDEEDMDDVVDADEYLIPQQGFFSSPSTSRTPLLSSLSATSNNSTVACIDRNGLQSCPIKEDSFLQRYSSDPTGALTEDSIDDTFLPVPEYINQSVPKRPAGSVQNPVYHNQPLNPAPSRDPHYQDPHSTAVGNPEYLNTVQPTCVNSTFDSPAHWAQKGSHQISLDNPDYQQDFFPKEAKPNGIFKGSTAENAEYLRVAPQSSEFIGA
Fibroblast growth factor 10 (Homo sapiens), sequence (O15520 whole entry, looked up): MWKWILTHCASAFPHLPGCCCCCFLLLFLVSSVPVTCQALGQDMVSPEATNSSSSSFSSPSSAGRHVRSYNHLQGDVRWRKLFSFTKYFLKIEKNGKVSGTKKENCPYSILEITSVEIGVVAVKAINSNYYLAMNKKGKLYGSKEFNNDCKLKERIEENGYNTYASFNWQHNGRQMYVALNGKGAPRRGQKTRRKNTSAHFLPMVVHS
Dickkopf-related protein 1 (Homo sapiens), sequence (O94907 whole entry, looked up): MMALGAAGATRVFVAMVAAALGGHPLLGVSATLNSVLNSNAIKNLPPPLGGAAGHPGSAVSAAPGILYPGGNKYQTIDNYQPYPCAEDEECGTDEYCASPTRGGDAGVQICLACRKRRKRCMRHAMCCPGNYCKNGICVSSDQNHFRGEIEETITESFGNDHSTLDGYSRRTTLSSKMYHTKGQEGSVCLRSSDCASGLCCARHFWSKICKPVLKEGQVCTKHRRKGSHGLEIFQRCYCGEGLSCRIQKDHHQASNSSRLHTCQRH
Torsin-1A-interacting protein 1 (Homo sapiens), sequence (Q5JTV8 whole entry, looked up): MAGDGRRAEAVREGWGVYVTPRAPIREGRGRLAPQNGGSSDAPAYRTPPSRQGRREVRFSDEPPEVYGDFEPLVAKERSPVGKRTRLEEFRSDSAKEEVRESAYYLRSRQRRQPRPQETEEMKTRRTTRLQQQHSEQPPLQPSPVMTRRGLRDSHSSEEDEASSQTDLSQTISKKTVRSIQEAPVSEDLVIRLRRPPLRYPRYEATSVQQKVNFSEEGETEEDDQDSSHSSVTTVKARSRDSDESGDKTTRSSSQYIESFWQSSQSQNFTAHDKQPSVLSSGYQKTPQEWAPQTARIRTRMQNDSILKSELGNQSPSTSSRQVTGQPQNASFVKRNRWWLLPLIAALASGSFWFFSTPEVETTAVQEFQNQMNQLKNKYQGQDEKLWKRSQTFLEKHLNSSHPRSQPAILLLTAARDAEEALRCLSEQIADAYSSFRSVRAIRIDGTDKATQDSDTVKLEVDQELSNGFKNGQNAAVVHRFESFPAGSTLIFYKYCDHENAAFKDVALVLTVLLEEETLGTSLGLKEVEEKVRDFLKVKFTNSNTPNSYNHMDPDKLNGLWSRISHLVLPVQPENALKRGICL
Left-right determination factor 2 (Homo sapiens), sequence (O00292 whole entry, looked up): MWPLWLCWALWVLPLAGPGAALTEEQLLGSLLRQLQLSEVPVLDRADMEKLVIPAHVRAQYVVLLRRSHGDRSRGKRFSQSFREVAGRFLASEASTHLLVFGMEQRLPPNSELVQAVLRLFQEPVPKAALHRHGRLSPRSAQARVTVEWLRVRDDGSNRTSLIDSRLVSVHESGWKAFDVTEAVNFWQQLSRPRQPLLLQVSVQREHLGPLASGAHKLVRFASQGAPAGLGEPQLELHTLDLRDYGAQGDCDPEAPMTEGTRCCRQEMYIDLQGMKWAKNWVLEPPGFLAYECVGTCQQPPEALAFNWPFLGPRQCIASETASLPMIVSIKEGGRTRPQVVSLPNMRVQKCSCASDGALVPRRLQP
Follistatin-related protein 3 (Homo sapiens), sequence (O95633 whole entry, looked up): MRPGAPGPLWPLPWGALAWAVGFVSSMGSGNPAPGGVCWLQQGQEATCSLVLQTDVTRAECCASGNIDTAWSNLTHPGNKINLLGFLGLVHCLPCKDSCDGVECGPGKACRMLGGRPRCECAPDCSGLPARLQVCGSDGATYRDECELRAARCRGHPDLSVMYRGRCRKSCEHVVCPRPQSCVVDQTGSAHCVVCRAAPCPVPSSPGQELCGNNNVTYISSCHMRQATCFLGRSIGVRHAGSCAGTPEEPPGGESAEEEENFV

For `COC(=O)[C@@]1(Cc2ccccc2)[C@H]2c3cc(C(=O)N(C)C)n(Cc4cc(F)c(F)c(F)c4)c3C[C@H]2CN1C(=O)c1ccccc1`, the composite z-score in assay [1] was 1.47; in assay [2], 0.375; in assay [3] it was 1.22; in assay [5], 0.86; in assay [6], -0.629; in assay [7], 0.0296. Besides, the composite z-score in [8] is 0.521; in assay [9], -0.818; in assay [10] it was 0.748; in [11], 1.28; in assay [13] it was -0.762; in [14] it was 1.39. The composite z-score in [15] is 0.449; in assay [16], 0.216; in assay [17], 0.415; in assay [18] it was 1.79; in assay [19] it was 0.845; in assay [20], 0.517. For the same compound, the z-score in assay [4] is -3.26 (inactive); in assay [12] it was -1.87.

On to `O=C(NCC(O)CO)[C@@]1(Cc2ccccc2)COC(c2ccc(OCCCO)cc2)=N1` (stereo not given in full), for which the composite z-score in [1] is -0.509; in [2], 0.549; in assay [3], 0.536; in assay [5], -0.309; in assay [6] it was -0.546; in [7], -0.198. The composite z-score in assay [8] is -1.21; in [9] it was -0.92; in [10], 0.656; in assay [11], 0.422; in assay [13], -0.483; in [14], 0.77. For the same compound, the composite z-score in assay [15] is 1.11; in [16] it was -0.0704; in assay [17], -0.283; in [18] it was -0.134; in assay [19] it was 0.561; in assay [20], -0.363. The results for the z-score in assay [4] and in assay [12] were 0.138 (inactive) and -0.992, respectively.

Turning to `C=CCN1C(=O)[C@]2(COC(c3ccc(OCCCO)cc3)=N2)Cc2ccccc21`, the composite z-score in assay [1] is 1.31; in assay [2], 0.16; in assay [3], 0.946; in assay [5] it was 0.261; in assay [6], 0.678; in assay [7] it was 0.145. Further, the composite z-score in [8] is 0.232; in assay [9] it was -0.169; in [10], 1.13; in [11] it was 1.17; in assay [13], -0.352; in assay [14], -0.0567. The composite z-score in [15] worked out at 0.0613; in assay [16], 0.227; in assay [17], 0.0253; in assay [18], 0.795; in [19] it was 2.59; in assay [20], 1.48. Also, the z-score in assay [4] was -0.556 (inactive); in assay [12] it was -0.347.

As to `O=C1O[C@@H](c2ccccc2)[C@@H](c2ccccc2)N2[C@@H](c3ccc(O)cc3)[C@]3(C(=O)Nc4ccccc43)[C@@H](C(=O)NC[C@H](O)c3ccccc3)[C@H]12`, the composite z-score was 0.851 in assay [1]; -0.139 in assay [2]; 0.0547 in assay [3]; 0.117 in [5]; -1.28 in assay [6]; 0.249 in assay [7]. The composite z-score was 0.244 in assay [8]; 0.259 in assay [9]; -0.297 in assay [10]; 1.13 in assay [11]; 0.091 in assay [13]; 0.843 in assay [14]. The composite z-score in assay [15] is 0.713; in [16] it was -0.0659; in [17], -0.0232; in [18] it was -0.0899; in [19], 0.137; in [20], 0.262. Also, the z-score in [4] is 0.576 (inactive); in [12] it was -0.427.

Turning to `O=C1C2C=CC(C(O)c3ccc(Br)cc3)N(n3cnnc3)C2C(=O)N1Cc1ccccc1` (stereo not given), the composite z-score in [1] came out at 1.11; in [2] it was 0.578; in assay [3], 0.479; in assay [5], 0.946; in assay [6], 1.07; in [7] it was 0.406. The composite z-score in assay [8] is 0.819; in assay [9], 0.0363; in assay [10], -0.0003; in [11], 1.34; in assay [13], 0.329; in [14], -0.0714. Further, the composite z-score in assay [15] is 0.182; in assay [16], -0.0236; in assay [17] it was -0.0827; in [18], 0.205; in [19] it was 0.465; in assay [20], 0.942. For the same compound, the z-score is 0.696 (inactive) in assay [4] and -4.38 in assay [12].

`CS(=O)(=O)CCOC(=O)C1=CC(c2ccc(CO)cc2)=CC(c2cccs2)N(Cc2cccc(OC(F)(F)F)c2)C=C1C(=O)OCCS(C)(=O)=O` (stereo not given): the composite z-score in assay [1] came out at 0.472; in assay [2] it was 0.15; in assay [3], 0.211; in assay [5], 1.02; in assay [6] it was 0.88; in assay [7], 0.084. Further, the composite z-score is 0.919 in [8]; 0.353 in [9]; 1.33 in assay [10]; 0.869 in [11]; 0.192 in assay [13]; 1.75 in [14]. For the same compound, the composite z-score in assay [15] was 0.707; in [16], 0.0044; in assay [17], -0.102; in assay [18], -0.475; in assay [19] it was 0.796; in assay [20], 0.904. In addition, the z-score was -0.164 (inactive) in assay [4] and -2.19 in [12].
